Experimental data taken from PubChem BioAssay (Tox21).
Inconclusive results are not listed. Unmarked numbers belong to inactive results. Activity calls are given as the source filed them. Calls follow the shape of the dose curve; as a rule, active = well fitted activation curve with a large enough effect in the repeat runs; inconclusive = weak or mixed curves; inactive = no such curve, though single readings can be large or run the other way.

experiment: qHTS assay for small molecules that induce genotoxicity in human embryonic kidney cells expressing luciferase-tagged ATAD5 (AID 651632); conditions: HEK293T ATAD5-luciferase induction, 16 h; series mostly up to 83.3 µM; activation: at the top concentration; also: nearly all actives have a fitted effect of over 15% in size
Description: U.S. Tox21 Program National Center for Advancing Translational Sciences [NCATS] NIH Chemical Genomics Center [NCGC] U.S. Environmental Protection Agency [EPA] National Institutes of Environmental Health Sciences [NIEHS] National Toxicology Program [NTP] U.S. Food and Drug Administration [FDA] Tox21 Assay Overview: As cancer cells divide rapidly and during every cell division they need to duplicate their genome by DNA replication. The failure to do so results in the cancer cell death. Based on this concept, many chemotherapeutic agents were developed but have limitations such as low efficacy and severe side effects etc. A new cell based assay was developed to find the compounds that effectively block DNA replication either by directly damaging DNA or by inhibiting other cellular mechanisms. Enhanced Level of Genome Instability Gene 1 (ELG1; human ATAD5) protein levels increase in response to various types of DNA damage. Using a luciferase reporter-gene tagged with ATAD5, a cell-based assay [developed by Kyungjae Myung, NHGRI, NIH] was used to measure the induction of ATAD5 in human embryonic kidney cells (HEK293T). So, increase in luciferase activity can be used to identify the compounds that cause genetic stress.
Tox21 Assay Protocol Summary: For genotoxicity screening, 2,000 cells in 5 uL/well were dispensed into white, solid-bottom 1536-well plates using a Multidrop Combi (Thermo Scientific) dispenser. Following transfer of 23 nL compound or DMSO vehicle by a pin tool, the plates were incubated 16 hr at 37C and 5% CO2. 5 ul Amplite (AAT Bioquest, Inc.) was then added to each plate and following 30 min incubation at room temperature, luciferase activity was quantified on a ViewLux CCD-based plate reader.
% is scaled to controls: 0 for no effect and ±100 for the full control effect.

SMILES | activation | Potency
Cc1c(-c2ccccc2)oc2c(C(=O)OCCN3CCCCC3)cccc2c1=O | -2.25% [at 39.1 µM] | –
O=C(O)[C@@H](O)[C@H](O)[C@H](O)[C@@H](O)C(=O)O | 2.05% | –
CC(C)C(=O)OC/C=C/c1ccccc1 | -1.02% | –
O=C(O[C@@H](C(=O)O)[C@@H](OC(=O)c1ccccc1)C(=O)O)c1ccccc1 | 0.356% [at 95.3 µM] | –
OCCN1CCN(CCO)CC1 | 0.729% [at 95.3 µM] | –
Oc1ccccc1F | 2.5% | –
FC(F)(F)C(Cl)(Cl)Cl | 1.98% | –
O=c1[nH]c(=O)n([C@H]2C[C@H](O)[C@@H](CO)O2)cc1C(F)(F)F | 3.97% | –
CN1[C@@H]2CC[C@H]1CC(OC(=O)c1c[nH]c3ccccc13)C2 (stereo not given in full) | -6.62% | –
C[C@]12CCC(=O)C=C1CC[C@@H]1[C@@H]2CC[C@@]2(C)[C@H]1CC[C@]2(O)C(=O)CO | 3.8% | –
CNCCC(Oc1ccccc1OC)c1ccccc1 (stereo not given) | -4.38% | –
Cc1ccccc1C(=O)Nc1ccc(C(=O)N2CCCC(O)c3cc(Cl)ccc32)c(C)c1 (stereo not given) | -5.44% | –
O=c1[nH]cnc2c1ncn2[C@@H]1O[C@H](CO)[C@@H](O)[C@H]1O | 4.6% | –
Cc1cc2c(s1)Nc1ccccc1N=C2N1CCN(C)CC1 | 2.07% | –
O=C(C(Cl)Cl)N1CCOC12CCCCC2 | -3.44% | –
CC(C)S | 0.396% [at 95.3 µM] | –
Cc1cc(S(=O)(=O)O)c(N)cc1Cl | 2.02% [at 95.3 µM] | –
CN(C)Cc1ccccc1 | – | inactive
Cc1ccc(C(C)C)cc1O | 2.04% | –
Nc1cccc(S(=O)(=O)O)c1 | 2.19% | –

SMILES | activation | Potency
O=C(O)[C@@H]1CSCN1 | -2.67% | –
CC1=C(O)C(=O)OC1C (stereo not given) | -1.14% | –
Cc1ccc(C)c(N)c1 | 0.421% | –
N#Cc1ccc(C(c2ccc(C#N)cc2)n2cncn2)cc1 | – | inactive
CC(C)=CCCC(C)CCOC=O (stereo not given) | -9.84% | –
CC(=O)N(CC(O)CN(C(C)=O)c1c(I)c(C(=O)NCC(O)CO)c(I)c(C(=O)NCC(O)CO)c1I)c1c(I)c(C(=O)NCC(O)CO)c(I)c(C(=O)NCC(O)CO)c1I (stereo not given) | -1.06% [at 39.1 µM] | –
C=CCCC=C | 2.41% [at 95.3 µM] | –
COc1ccccc1N1CCN(CCCNc2cc(=O)n(C)c(=O)n2C)CC1 | – | inactive
CCCCCCCCCCCCCCCCOP(=O)([O-])OCC[N+](C)(C)C | -3.64% | –
CCCc1c2oc(C(=O)O)cc(=O)c2cc2c(=O)cc(C(=O)O)n(CC)c12 | 2.96% | –
CCCCCCC | 1.77% [at 95.3 µM] | –
C=CCc1cc(OC)c(O)c(C(=O)NCCO)c1 | 1.99% | –
O=S(=O)(O)C(F)(F)F | -3.07% | –
CC(C)C1=CC2=CC[C@@H]3[C@](C)(CCC[C@@]3(C)C(=O)O)[C@H]2CC1 | – | inactive
CS(=O)(=O)c1ccc([C@@H](O)[C@@H](CF)NC(=O)C(Cl)Cl)cc1 | -2.95% [at 39.1 µM] | –
OCCN(CCO)CCN(CCO)CCO | 0.42% | –
O=C(CC(=O)C(F)(F)F)c1ccccc1 | -11.1% [at 95.3 µM] | –
COc1ccc(S(=O)(=O)Nc2nnc(CC(C)C)s2)cc1 | – | inactive
CC(C)=CCC[C@](C)(O)[C@@H]1CC=C(C)CC1 | -3.65% | –
CC(C)(CO)[C@@H](O)C(=O)NCCC(=O)O | -0.296% [at 95.3 µM] | –
